Results on 95 molecules are retold here after PubChem BioAssay AID781 (Emory University Molecular Libraries Screening Center, 2007).

The structures appear in SMILES notation. The whole screen tested about 220,000 compounds, of which about 1,600 (0.73%) were called active. The full list was thinned out, with actives kept by preference. Unmarked numbers belong to inactive results.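 Rule for the calls: active = inhibition above about 70% (limit read from the data); inactive = the rest.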

In this experiment the target is 14-3-3 protein zeta/delta (Bos taurus) (UniProt P63103). The experiment in a line: inhibitors of 14-3-3 zeta/Bad binding, primary screen, biochemical, TR-FRET, bovine 14-3-3 zeta (AID 781).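 Note: 0% = full 14-3-3 plus peptide FRET controls and 100% = background without 14-3-3.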 The settings on record: TR-FRET 14-3-3zeta/Dy647-pBad peptide displacement, 1 h; at 21.7 µM; active compounds read high. For orientation: Time-resolved FRET reads energy transfer from a long-lived donor to a nearby acceptor.
Chain of 14-3-3 protein zeta/delta (Bos taurus) (P63103 whole entry, looked up): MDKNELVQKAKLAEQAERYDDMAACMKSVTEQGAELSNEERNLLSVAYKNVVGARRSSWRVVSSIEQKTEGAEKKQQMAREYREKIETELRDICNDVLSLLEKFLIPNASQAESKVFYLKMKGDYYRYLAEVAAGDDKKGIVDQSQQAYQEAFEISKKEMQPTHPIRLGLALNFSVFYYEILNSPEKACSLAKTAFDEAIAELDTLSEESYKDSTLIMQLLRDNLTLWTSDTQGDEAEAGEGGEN
Take `CCN(CC)CCNCC(=O)Nc1ccc(Oc2ccccc2)cc1`: the inhibition was 20.5%.

As to `CC(=O)Nc1ccc(/C=N/Nc2ccc(C(=O)c3c(C)cc4ccccn34)cc2[N+](=O)[O-])cc1`, the inhibition was 84.9% (active).

Take `COc1ccccc1NC(=O)CSc1nc2sc(C)c(C)c2c(=O)n1Cc1ccco1`: the inhibition was -6.57%.

Consider `COCCCNC(=S)N(Cc1ccccc1)Cc1ccc(F)cc1`, for which the inhibition was -1.09%.

With `CCCCOc1ccc(N(CC(=O)NC(C)C)C(=O)CCC(=O)Nc2ccccn2)cc1`, the inhibition is -8.63%.

Regarding `N/C(=N\OC(=O)Cc1ccc([N+](=O)[O-])cc1)c1ccccn1`, the inhibition is -17.6%.

For `CCc1ccccc1NC(=O)CN(C)C(=O)COc1ccc(C)nc1[N+](=O)[O-]`, the inhibition was -17.4%.

As for `O=C(Nc1ccc([N+](=O)[O-])cc1)C1(c2ccccc2)CCOCC1`, the inhibition is -1.28%.

In the case of `O=C(COc1ccc(/C=N/NC(=O)c2ccc(O)cc2)cc1)Nc1ccc([N+](=O)[O-])cc1`, the inhibition was 74.2% [fluorescence artefact?] (active).

`COC(=O)COc1ccc(C2NC(=O)NC(C)=C2C(=O)NCc2ccccc2)cc1OC` (stereo not given): the inhibition is -4.82%.

For `COC(=O)c1c(C)oc(C)c1S(=O)(=O)Nc1ccc(C(C)C)cc1`, the inhibition is 3.11%.

Regarding `CC(C)CNC(=O)COC(=O)/C=C/c1ccccc1[N+](=O)[O-]`, the inhibition was -3.85%.

With `Oc1ccccc1N1CCN(c2ncnc3sc(-c4ccccc4)cc23)CC1`, the inhibition was -3.44%.

As for `Cc1ccc(Nc2ccc(C(N)=O)cc2[N+](=O)[O-])cc1`, the inhibition is 0.31%.

Turning to `Cc1cccc(N2CCN(C(=O)/C=C/c3ccco3)CC2)c1C`, the inhibition is -4.76%.

In the case of `CCCCN(C)C(=O)c1ccc2c(c1)N(CC)C(=O)c1ccccc1S2(=O)=O`, the inhibition was 75.6% (active).

Regarding `O=C(Nc1ccncc1)c1cc(-c2ccccn2)nc2ccc(Br)cc12`, the inhibition was 44.9%.

Take `c1ccc(C2CNCc3c2ccc2ccccc32)cc1` (stereo not given): the inhibition is -8.65%.

Consider `Cc1ccc(OCC(=O)Nc2ccc(S(=O)(=O)Nc3ccccn3)cc2)cc1`, for which the inhibition is -3.5%.

In the case of `Nc1nnc(SCCN2C(=O)c3ccccc3S2(=O)=O)s1`, the inhibition was 5.12%.

`Cc1ccnc(NS(=O)(=O)c2ccc(NC(=O)c3ccc(S(=O)(=O)N(C)C)cc3)cc2)n1`: the inhibition was -9.02%.

On to `O=C1c2ccccc2NC(c2ccccn2)N1NS(=O)(=O)c1ccccc1` (stereo not given), for which the inhibition is 5.35%.

With `COC(=O)c1sc(SC)c(S(=O)(=O)C(C)C)c1N/N=C(\C#N)S(=O)(=O)c1ccccn1`, the inhibition is -11.7%.

Regarding `O=C1COc2ccc(C(=O)COC(=O)C3CC(O)CN3S(=O)(=O)c3ccc(Cl)cc3)cc2N1` (stereo not given), the inhibition is 0.1%.

Consider `Cc1cc2nc3c(=O)n(Cc4ccccc4)c(=O)[nH]c3nc2cc1N`, for which the inhibition was -0.29%.

`CC(=O)Nc1ccc(S(=O)(=O)Nc2nccc(/C=C/c3ccccc3F)n2)cc1`: the inhibition was -3.98%.

As for `O=S(=O)(NCC1CCCO1)c1ccc2ccccc2c1` (stereo not given), the inhibition was 2.47%.

On to `CCOc1ccc(S(=O)(=O)NCC2CCCO2)cc1` (stereo not given), for which the inhibition is 90.7% (active).

On to `CS(=O)(=O)N(Cc1ccccc1)c1ccc(C(=O)NN=C2CCCCCC2)cc1`, for which the inhibition is -15.2%.

In the case of `COc1ccc(-c2csc(NC(=O)c3ccc(N4C(=O)CCC4=O)cc3)n2)cc1OC`, the inhibition is -4.66%.

In the case of `O=C(Nc1ccccc1)N1CCN(Cc2ccccc2)CC1`, the inhibition is 77.4% (active).

Take `O=c1[nH]c(=S)[nH]c2[nH]c(=S)[nH]c12`: the inhibition was 73.3% (active).

Turning to `Cn1c(N)c(C(=O)COC(=O)c2ccccc2NCc2ccco2)c(=O)n(C)c1=O`, the inhibition is 0.84%.

On to `CC(CN1CCOCC1)c1ccccc1` (stereo not given), for which the inhibition was 71.2% (active).

Take `CN1CCN(C(CNS(=O)(=O)c2cccs2)c2cccnc2)CC1` (stereo not given): the inhibition was -2.11%.

`Cc1cccc(C(=O)Nc2ccc3c(c2)C(=O)N(CC(C)C)C3=O)c1`: the inhibition was -3.81%.

For `CCOC(=O)N1CCN(CC(=O)c2c(C)[nH]c3ccccc23)CC1`, the inhibition is -1.72%.

On to `Cc1c(C)c(C)c2[nH]c(=S)[nH]c2c1C`, for which the inhibition is -0.36%.

For the molecule `COc1ccc(-n2c(SCC(=O)Nc3sc4c(c3C#N)CCCC4)nnc2-c2ccc(O)cc2)cc1`, the inhibition was 87.9% (active).

In the case of `Cc1onc(-c2ccccc2)c1C(=O)N=C(N)c1ccc(Cl)cc1`, the inhibition was -6.58%.

Take `COc1ccc(OCc2ccc(-c3nc4ccccc4c(=O)n3N)o2)cc1`: the inhibition is -11.1%.

As for `Nc1ccc2nc3c(=O)[nH]c(=S)[nH]c3nc2c1`, the inhibition was 83.5% (active).

On to `CN(CC(O)COc1ccc(S(=O)(=O)N2CCOCC2)cc1Cl)C1CCCCC1` (stereo not given), for which the inhibition was -11.1%.

Turning to `COC(=O)c1c(NC(=O)c2c(Cl)cnn2C)sc(C)c1C`, the inhibition was -11.9%.

In the case of `COCCCNC(=S)NCCNc1nc2cc(C)c(C)cc2cc1C#N`, the inhibition was -7.08%.

`COc1ccc(C(=O)O/N=C(\N)Cc2ccc(Cl)cc2Cl)cc1OC`: the inhibition was -16.2%.

As for `CCOC(=O)c1cc2c(=O)n3ccccc3nc2n(CC(C)C)c1=NC(=O)c1c(-c2c(F)cccc2Cl)noc1C`, the inhibition was -8.06%.

Take `CC(=O)Nc1ccc(OCC(=O)NCc2ccc(C)cc2)cc1`: the inhibition was -8.65%.

Regarding `COC(=O)CNC(=O)c1ccc2c(c1)S(=O)(=O)c1ccccc1C2=O`, the inhibition was 2.96%.

Take `CCN(c1ccccc1)S(=O)(=O)c1ccc(N)cc1`: the inhibition was 71.9% (active).

Turning to `N#Cc1ccc(C(=O)Nc2nc(-c3cccs3)c(C(=O)C(F)(F)F)s2)cc1`, the inhibition was 3.51%.

In the case of `Cn1c(-c2ccco2)nc2cc3ccccc3cc21`, the inhibition was 75.6% (active).

With `COc1cc(CN2CC(C)CC(C)C2)cc([N+](=O)[O-])c1O` (stereo not given), the inhibition was -15.1%.

As to `Cc1nn(CC#N)c(=O)n1N(C)c1ncc(C(F)(F)F)cc1Cl`, the inhibition is -20.5%.

Turning to `N/C(=N\OC(=O)Cc1ccccc1[N+](=O)[O-])c1ccc(Br)cc1`, the inhibition was 93.1% (active).

Consider `Cc1oc2nc(SCC(=O)Nc3ccc(S(N)(=O)=O)cc3)nc(NC(=O)c3ccccc3)c2c1C`, for which the inhibition is -6.33%.

In the case of `COC(=O)Cc1nc2ccccc2[nH]1`, the inhibition is 78.5% (active).

For the molecule `Cc1ccc(C(=O)OC(C)CN2CCOCC2)cc1` (stereo not given), the inhibition was -4.58%.

For the molecule `S=c1[nH]nc(-c2ccccc2)n1/N=C/c1c[nH]c2ccccc12`, the inhibition is -8.9%.

As to `CC(C)Cn1c(N)c(C(=O)NCc2cccs2)c2nc3ccccc3nc21`, the inhibition was 6.16%.

As to `COC(=O)c1cc(NC(=O)CN2CCN(C(C)=O)CC2)cc(C(=O)OC)c1`, the inhibition is -3.76%.

For the molecule `CN1C(=O)/C(=N/OC(=O)c2ccccc2Br)c2ccccc21`, the inhibition is 9.1%.

Regarding `COc1ccccc1CNC(=O)C1CCN(S(C)(=O)=O)CC1`, the inhibition was 74% (active).

Take `CCOCN(C(=O)Cn1c(C(C)O)nc2ccccc21)c1c(C)cccc1CC` (stereo not given): the inhibition was -12.3%.

For `O=C(NCC(c1cccs1)N1CCOCC1)c1cc(-c2ccccn2)nc2ccccc12` (stereo not given), the inhibition was 1.32%.

In the case of `c1ccc(COc2ccccc2CNCc2cccnc2)cc1`, the inhibition was 77.2% (active).

Turning to `CCCCCC(=O)Nc1ccc(C(=O)N/N=C/c2ccc([N+](=O)[O-])cc2)cc1`, the inhibition is -13.5%.

As for `Cc1ccccc1NC(=O)CNc1ccccc1N1CCCCC1`, the inhibition is -11.4%.

Consider `O=C1CC(=O)Nc2cc(S(=O)(=O)N3CCN(c4cccc(C(F)(F)F)c4)CC3)ccc2N1`, for which the inhibition is 9.3%.

Consider `Cn1nnnc1SCc1cc(=O)[nH]c2ccccc12`, for which the inhibition is 8.32%.

For `COc1ccc(N2CCN(C(=O)c3ccc4c(Cl)c5c(nc4c3)CCCC5)CC2)cc1`, the inhibition is -10.1%.

On to `Cc1csc(NC(=O)C2CCCN2C(=O)OCC(C)C)n1` (stereo not given), for which the inhibition was -4.68%.

Regarding `COc1cccc(CNCCc2c[nH]c3ccccc23)c1OCc1ccccc1F`, the inhibition is 29.9%.

As to `Cc1ccc(-c2csc(-c3cc(C)on3)n2)cc1`, the inhibition is 0.81%.

`Cc1ccc2nc(SCc3cn4c(C)cc(C)nc4n3)[nH]c2c1`: the inhibition was -0.6%.

Consider `COc1ccc(C(=O)Nc2cccnc2)cc1C(=O)Nc1cccnc1`, for which the inhibition was 2.89%.

In the case of `NC(=O)c1c(NC(=O)CSc2nnc(-c3ccco3)n2N)sc2c1CCCC2`, the inhibition is -2.7%.

Turning to `O=C(N/N=C/c1ccc(OCc2ccccc2)cc1)c1ccc(O)cc1`, the inhibition is -9.63%.

In the case of `COc1ccccc1/C=C/C=N/NC(=O)CN1CCN(Cc2ccccc2)CC1`, the inhibition is -5.86%.

On to `COc1ccc(-n2nc(C(=O)Nc3cc(OC)c(OC)c(OC)c3)c3ccccc3c2=O)c(OC)c1`, for which the inhibition is 2.29%.

Consider `COc1cccc(OC)c1OCCN1CCN(C(=O)c2ccco2)CC1`, for which the inhibition was 24.8%.

Take `Oc1c(Cl)cc(Cl)c(Cl)c1Cc1c(O)c(Cl)cc(Cl)c1Cl`: the inhibition is 82.8% (active).

For `CC1CCN(C(=S)NC2CC3CCC2C3)CC1` (stereo not given), the inhibition is -3%.

`CCN(c1ccccc1)S(=O)(=O)c1ccc2[nH]c(=O)[nH]c2c1`: the inhibition is -1.8%.

For the molecule `CCC(=O)c1ccc(OCC(=O)Nc2ccc3nc(C)sc3c2)cc1`, the inhibition was 4.78%.

As for `Cc1ccc(S(=O)(=O)/N=S(\C)C(C)C)cc1` (stereo not given), the inhibition is 1.1%.

In the case of `Cc1cc(NC(=O)OC(C)C)ccc1-c1ccc(NC(=O)OC(C)C)cc1C`, the inhibition is 12%.

For the molecule `Cc1ccc2nc3n(c(=O)c2c1)CCC3`, the inhibition was -3.59%.

In the case of `COc1ccccc1CNCc1cccs1`, the inhibition is 0.7%.

With `CCOc1ccc(N=C2NC(=O)S/C2=C\c2ccc(O)cc2)cc1`, the inhibition is 70.4% [fluorescence artefact?] (active).

On to `Cc1ccc(OCC(=O)NC(C)c2ccccc2)c([N+](=O)[O-])n1` (stereo not given), for which the inhibition is 7.44%.

In the case of `O=C(Oc1cccnc1)c1cc2ccccc2oc1=O`, the inhibition is 17.9%.

Consider `COc1ccc(Br)cc1CN1CCN(C(=O)c2cccc(OC)c2OC)CC1`, for which the inhibition was 81.3% (active).

Consider `CN(c1ccccc1)S(=O)(=O)c1cc(C(=O)Nc2nc3ccccc3[nH]2)ccc1Cl`, for which the inhibition was 1.7%.

Turning to `O=C(CSc1ccsc1[N+](=O)[O-])N1CCCCC1`, the inhibition is -7.81%.

One may read the inhibition as the relative decrease from the control value, in per cent.
